Where two headings read alike, the source gives them in different places.
Legend:
Conditions in all cases: n = 1
LYN = test system: LYN
LZK = test system: T1, LZK
T1 construct: gene MAP3K13

MAK = test system: MAK
MAP3K15 = test system: MAP3K15
MAP3K1 = test system: MAP3K1
MAP3K2 = test system: MAP3K2
MAP3K3 = test system: MAP3K3
MAP3K4 = test system: MAP3K4
MAP4K2 = test system: MAP4K2
MAP4K3 = test system: MAP4K3
MAP4K4 = test system: MAP4K4
MAP4K5 = test system: MAP4K5
MAPKAPK2 = test system: MAPKAPK2
MAPKAPK5 = test system: MAPKAPK5
MARK1 = test system: MARK1
MARK2 = test system: MARK2
MARK3 = test system: MARK3
MARK4 = test system: MARK4
MAST1 = test system: MAST1
MEK1 = test system: T2, MEK1
T2 construct: gene MAP2K1

[1] = concentration: 1 μM, replicates: in singlicate
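Note: KINOMEscan kinase panel screen.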

## Cc1ccc(NC(=O)Nc2cccc(C(F)(F)F)c2)cc1 [GSK955403]
LYN; 1 µM
  %Inh: 0%
LZK; 1 µM
  %Inh: 0%
MAK; 1 µM
  %Inh: 0%
MAP3K15; 1 µM
  %Inh: 0%
MAP3K1; 1 µM
  %Inh: 0%
MAP3K2; 1 µM
  %Inh: 0%
MAP3K3; 1 µM
  %Inh: 3%
MAP3K4; 1 µM
  %Inh: 35%
MAP4K2; 1 µM
  %Inh: 0%
MAP4K3; 1 µM
  %Inh: 0%
MAP4K4; 1 µM
  %Inh: 0%
MAP4K5; 1 µM
  %Inh: 0%
MAPKAPK2; 1 µM
  %Inh: 0%
MAPKAPK5; 1 µM
  %Inh: 0%
MARK1; 1 µM
  %Inh: 0%
MARK2; 1 µM
  %Inh: 0%
MARK3; 1 µM
  %Inh: 0%
MARK4; 1 µM
  %Inh: 4%
MAST1; 1 µM
  %Inh: 21%
MEK1; 1 µM
  %Inh: 5%

## Cc1cc(N2Cc3ccccc3C2)nc(Nc2ccc(S(=O)(=O)N3CCOCC3)cc2)n1.Cl [GSK1669917]
LYN; [1]
  %Inh: 0%
LZK; [1]
  %Inh: 0%
MAK; [1]
  %Inh: 14%
MAP3K15; [1]
  %Inh: 0%
MAP3K1; [1]
  %Inh: 0%
MAP3K2; [1]
  %Inh: 0%
MAP3K3; [1]
  %Inh: 0%
MAP3K4; [1]
  %Inh: 2%
MAP4K2; [1]
  %Inh: 0%
MAP4K3; [1]
  %Inh: 0%
MAP4K4; [1]
  %Inh: 0%
MAP4K5; [1]
  %Inh: 0%
MAPKAPK2; [1]
  %Inh: 4%
MAPKAPK5; [1]
  %Inh: 0%
MARK1; [1]
  %Inh: 0%
MARK2; [1]
  %Inh: 0%
MARK3; [1]
  %Inh: 12%
MARK4; [1]
  %Inh: 0%
MAST1; [1]
  %Inh: 0%
MEK1; [1]
  %Inh: 0%

## CS(=O)(=O)c1ccc(-c2c(-c3ncn[nH]3)sc(N3CCOCC3)c2C#N)cc1
LYN; [1]
  %Inh: 0%
LZK; [1]
  %Inh: 0%
MAK; [1]
  %Inh: 36%
MAP3K15; [1]
  %Inh: 0%
MAP3K1; [1]
  %Inh: 26%
MAP3K2; [1]
  %Inh: 6%
MAP3K3; [1]
  %Inh: 27%
MAP3K4; [1]
  %Inh: 2%
MAP4K2; [1]
  %Inh: 0%
MAP4K3; [1]
  %Inh: 0%
MAP4K4; [1]
  %Inh: 0%
MAP4K5; [1]
  %Inh: 0%
MAPKAPK2; [1]
  %Inh: 0%
MAPKAPK5; [1]
  %Inh: 0%
MARK1; [1]
  %Inh: 26%
MARK2; [1]
  %Inh: 10%
MARK3; [1]
  %Inh: 0%
MARK4; [1]
  %Inh: 24%
MAST1; [1]
  %Inh: 21%
MEK1; [1]
  %Inh: 2%

## Cc1cccc(-c2nc(Nc3ccc4[nH]ncc4c3)c3ccccc3n2)n1 [GW857175]
LYN; [1]
  %Inh: 17%
LZK; [1]
  %Inh: 10%
MAK; [1]
  %Inh: 0%
MAP3K15; [1]
  %Inh: 0%
MAP3K1; [1]
  %Inh: 38%
MAP3K2; [1]
  %Inh: 36%
MAP3K3; [1]
  %Inh: 0%
MAP3K4; [1]
  %Inh: 14%
MAP4K2; [1]
  %Inh: 39%
MAP4K3; [1]
  %Inh: 0%
MAP4K4; [1]
  %Inh: 0%
MAP4K5; [1]
  %Inh: 0%
MAPKAPK2; [1]
  %Inh: 0%
MAPKAPK5; [1]
  %Inh: 28%
MARK1; [1]
  %Inh: 16%
MARK2; [1]
  %Inh: 0%
MARK3; [1]
  %Inh: 0%
MARK4; [1]
  %Inh: 0%
MAST1; [1]
  %Inh: 1%
MEK1; [1]
  %Inh: 25%

## CC(C)(C)c1ccc(C(=O)Nc2cn3cc(-c4cccnc4)ccc3n2)cc1
LYN; [1]
  %Inh: 16%
LZK; [1]
  %Inh: 0%
MAK; [1]
  %Inh: 46%
MAP3K15; [1]
  %Inh: 46%
MAP3K1; [1]
  %Inh: 1%
MAP3K2; [1]
  %Inh: 9%
MAP3K3; [1]
  %Inh: 26%
MAP3K4; [1]
  %Inh: 17%
MAP4K2; [1]
  %Inh: 0%
MAP4K3; [1]
  %Inh: 5%
MAP4K4; [1]
  %Inh: 15%
MAP4K5; [1]
  %Inh: 0%
MAPKAPK2; [1]
  %Inh: 0%
MAPKAPK5; [1]
  %Inh: 0%
MARK1; [1]
  %Inh: 36%
MARK2; [1]
  %Inh: 27%
MARK3; [1]
  %Inh: 0%
MARK4; [1]
  %Inh: 38%
MAST1; [1]
  %Inh: 0%
MEK1; [1]
  %Inh: 3%

## Cc1csc(-c2nc(Nc3ccncc3)c3ccccc3n2)n1 [GW869640]
LYN; [1]
  %Inh: 0%
LZK; [1]
  %Inh: 20%
MAK; [1]
  %Inh: 2%
MAP3K15; [1]
  %Inh: 35%
MAP3K1; [1]
  %Inh: 35%
MAP3K2; [1]
  %Inh: 38%
MAP3K3; [1]
  %Inh: 1%
MAP3K4; [1]
  %Inh: 2%
MAP4K2; [1]
  %Inh: 34%
MAP4K3; [1]
  %Inh: 0%
MAP4K4; [1]
  %Inh: 14%
MAP4K5; [1]
  %Inh: 0%
MAPKAPK2; [1]
  %Inh: 0%
MAPKAPK5; [1]
  %Inh: 3%
MARK1; [1]
  %Inh: 25%
MARK2; [1]
  %Inh: 13%
MARK3; [1]
  %Inh: 0%
MARK4; [1]
  %Inh: 38%
MAST1; [1]
  %Inh: 60%
MEK1; [1]
  %Inh: 13%

## COc1cc2ncnc(Nc3ccc4nc(-c5ccccc5)[nH]c4c3)c2cc1OC.Cl [GW282450]
LYN; [1]
  %Inh: 0%
LZK; [1]
  %Inh: 0%
MAK; [1]
  %Inh: 0%
MAP3K15; [1]
  %Inh: 0%
MAP3K1; [1]
  %Inh: 19%
MAP3K2; [1]
  %Inh: 8%
MAP3K3; [1]
  %Inh: 0%
MAP3K4; [1]
  %Inh: 9%
MAP4K2; [1]
  %Inh: 0%
MAP4K3; [1]
  %Inh: 3%
MAP4K4; [1]
  %Inh: 0%
MAP4K5; [1]
  %Inh: 0%
MAPKAPK2; [1]
  %Inh: 24%
MAPKAPK5; [1]
  %Inh: 0%
MARK1; [1]
  %Inh: 0%
MARK2; [1]
  %Inh: 0%
MARK3; [1]
  %Inh: 0%
MARK4; [1]
  %Inh: 0%
MAST1; [1]
  %Inh: 0%
MEK1; [1]
  %Inh: 0%

## CC(C)(C)c1ccc(C(=O)Nc2cn3cc(Cl)ccc3n2)cc1
LYN; [1]
  %Inh: 8%
LZK; [1]
  %Inh: 0%
MAK; [1]
  %Inh: 15%
MAP3K15; [1]
  %Inh: 1%
MAP3K1; [1]
  %Inh: 0%
MAP3K2; [1]
  %Inh: 45%
MAP3K3; [1]
  %Inh: 0%
MAP3K4; [1]
  %Inh: 0%
MAP4K2; [1]
  %Inh: 0%
MAP4K3; [1]
  %Inh: 0%
MAP4K4; [1]
  %Inh: 2%
MAP4K5; [1]
  %Inh: 2%
MAPKAPK2; [1]
  %Inh: 0%
MAPKAPK5; [1]
  %Inh: 0%
MARK1; [1]
  %Inh: 0%
MARK2; [1]
  %Inh: 78%
MARK3; [1]
  %Inh: 0%
MARK4; [1]
  %Inh: 0%
MAST1; [1]
  %Inh: 0%
MEK1; [1]
  %Inh: 24%

## CCn1c(-c2ccccn2)nc2cnccc21 [SB-736398]
LYN; [1]
  %Inh: 0%
LZK; [1]
  %Inh: 11%
MAK; [1]
  %Inh: 11%
MAP3K15; [1]
  %Inh: 2%
MAP3K1; [1]
  %Inh: 8%
MAP3K2; [1]
  %Inh: 3%
MAP3K3; [1]
  %Inh: 0%
MAP3K4; [1]
  %Inh: 19%
MAP4K2; [1]
  %Inh: 0%
MAP4K3; [1]
  %Inh: 0%
MAP4K4; [1]
  %Inh: 0%
MAP4K5; [1]
  %Inh: 1%
MAPKAPK2; [1]
  %Inh: 21%
MAPKAPK5; [1]
  %Inh: 0%
MARK1; [1]
  %Inh: 0%
MARK2; [1]
  %Inh: 0%
MARK3; [1]
  %Inh: 3%
MARK4; [1]
  %Inh: 8%
MAST1; [1]
  %Inh: 47%
MEK1; [1]
  %Inh: 0%

## Cc1ccc(NC(=O)Nc2cc(C(C)(C)C)nn2-c2ccccc2)cc1 [GSK1014915]
LYN; [1]
  %Inh: 0%
LZK; [1]
  %Inh: 0%
MAK; [1]
  %Inh: 10%
MAP3K15; [1]
  %Inh: 16%
MAP3K1; [1]
  %Inh: 17%
MAP3K2; [1]
  %Inh: 17%
MAP3K3; [1]
  %Inh: 0%
MAP3K4; [1]
  %Inh: 3%
MAP4K2; [1]
  %Inh: 0%
MAP4K3; [1]
  %Inh: 10%
MAP4K4; [1]
  %Inh: 19%
MAP4K5; [1]
  %Inh: 11%
MAPKAPK2; [1]
  %Inh: 25%
MAPKAPK5; [1]
  %Inh: 0%
MARK1; [1]
  %Inh: 0%
MARK2; [1]
  %Inh: 0%
MARK3; [1]
  %Inh: 17%
MARK4; [1]
  %Inh: 10%
MAST1; [1]
  %Inh: 0%
MEK1; [1]
  %Inh: 0%

## O=C(Nc1n[nH]c2nc(-c3nccs3)c(Br)cc12)C1CC1 [SB-742251]
LYN; [1]
  %Inh: 19%
LZK; [1]
  %Inh: 26%
MAK; [1]
  %Inh: 33%
MAP3K15; [1]
  %Inh: 0%
MAP3K1; [1]
  %Inh: 21%
MAP3K2; [1]
  %Inh: 0%
MAP3K3; [1]
  %Inh: 0%
MAP3K4; [1]
  %Inh: 0%
MAP4K2; [1]
  %Inh: 0%
MAP4K3; [1]
  %Inh: 0%
MAP4K4; [1]
  %Inh: 4%
MAP4K5; [1]
  %Inh: 1%
MAPKAPK2; [1]
  %Inh: 0%
MAPKAPK5; [1]
  %Inh: 0%
MARK1; [1]
  %Inh: 0%
MARK2; [1]
  %Inh: 0%
MARK3; [1]
  %Inh: 0%
MARK4; [1]
  %Inh: 0%
MAST1; [1]
  %Inh: 20%
MEK1; [1]
  %Inh: 0%

Source: article PMC5540273 (PLoS ONE, 2017)
